Drawing on PubChem BioAssay (NCI), this text covers growth for seven molecules.

Assay in all cases: NCI-60 one-dose screen, 48 h (100 = growth as untreated, 0 = no growth, -100 = all killed)
What all share (conditions): 10 µM unless noted

The subject of test [1] is HCT-15 colon.
For test [2], the system named is HT29 colon.
The test system of test [3] is SNB-75 CNS.
Test [4] relates to SNB-19 CNS.
Test [5] deals with U251 CNS.
Test [6] concerns PC-3 prostate.
For test [7], the system named is SK-MEL-5 melanoma.
For test [8], the system named is UACC-62 melanoma.
The test system of test [9] is LOX IMVI melanoma.
The subject of test [10] is SK-MEL-28 melanoma.
The test system of test [11] is SK-MEL-2 melanoma.
The test system of test [12] is EKVX NSCLC.
Test [13] has as its system SN12C renal.
Test [14] deals with UO-31 renal.
In test [15] the test system is TK-10 renal.
The subject of test [16] is ACHN renal.
The test system of test [17] is CAKI-1 renal.
The test system of test [18] is A498 renal.
Test [19] has as its system CCRF-CEM leukemia.
Test [20] relates to MOLT-4 leukemia.

Each structure is given as a SMILES string. Several values for one entry are separate records, joined by “and”; a condition that tells them apart may be missing. Equal values may be shown once. The panel holds about 83,000 compounds, 20% with a hit somewhere; the sample as a whole holds those more often.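 For each line, cells grew in 96-well plates with the test compound present at a single concentration for 48 hours.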 Activity calls are given as the source filed them. The calls were made as follows: active = growth percent below 10; inactive = the rest.

Take `O=C1CCN(Cc2ccccc2)C(=S)N1`: the growth in [1] is 99.2% (inactive) and 98.3% (inactive); in test [2] it was 121% (inactive) and 98% (inactive); in test [3], 125% (inactive) and 83.2% (inactive); in [4] it was 105% (inactive) and 101% (inactive); in test [5], 102% (inactive) and 98.7% (inactive); in [6], 92.3% (inactive). In addition, the growth was 105% (inactive) and 108% (inactive) in [7]; 102% (inactive) and 98.9% (inactive) in test [8]; 105% (inactive) and 99.7% (inactive) in [9]; 126% (inactive) and 107% (inactive) in test [10]; 107% (inactive) and 103% (inactive) in test [11]; 111% (inactive) and 118% (inactive) in test [12]. The growth in [13] was 104% (inactive) and 95.6% (inactive); in [14] it was 87.5% (inactive) and 83.7% (inactive); in [15], 106% (inactive) and 89.6% (inactive); in test [16], 104% (inactive) and 97.3% (inactive); in test [17], 101% (inactive) and 96.1% (inactive); in test [18] it was 94.6% (inactive). In addition, the growth in test [19] is 86.3% (inactive) and 98.4% (inactive); in test [20] it was 78.2% (inactive) and 98.5% (inactive).
As to `O=C(CN1CCOCC1)N1CCOCC1`, the growth in [1] is 111% (inactive) and 98% (inactive); in test [2], 91% (inactive); in [3], 106% (inactive) and 104% (inactive); in test [4] it was 103% (inactive) and 105% (inactive); in test [5], 107% (inactive); in test [6], 90.8% (inactive). The growth in [7] is 107% (inactive) and 105% (inactive); in test [8], 93.9% (inactive) and 96.6% (inactive); in test [9], 99.6% (inactive) and 100% (inactive); in test [10], 123% (inactive) and 107% (inactive); in test [11] it was 109% (inactive); in test [12] it was 117% (inactive) and 84% (inactive). Also, the growth in test [13] is 95.9% (inactive) and 97.7% (inactive); in test [14] it was 68% (inactive) and 80% (inactive); in test [15], 96.8% (inactive) and 104% (inactive); in test [16], 108% (inactive) and 98.9% (inactive); in test [17] it was 105% (inactive) and 88.3% (inactive); in [18], 108% (inactive). For the same molecule, the growth was 106% (inactive) in test [19]; 97.9% (inactive) and 103% (inactive) in [20].
Regarding `O=C(Nc1ccc([N+](=O)[O-])cc1Cl)c1cc(Cl)ccc1O`, the growth in [1] was -3.38% (active) and 0.947% (active); in [2], -15.8% (active) and 3.08% (active); in test [3], -35.7% (active) and -48.7% (active); in [4], 13.2% (inactive) and 21% (inactive); in [5], 1.12% (active) and 16.7% (inactive); in test [6] it was 2.75% (active) and 6.39% (active). Also, the growth was -89% (active) in test [7]; -65.7% (active) and -45.3% (active) in test [8]; -17.5% (active) and -58.5% (active) in test [9]; 5.94% (active) and -10% (active) in [10]; -53.2% (active) and -51.7% (active) in test [11]; -3.89% (active) and 6.47% (active) in [12]. Further, the growth in test [13] was -6.44% (active) and 3.08% (active); in [14] it was -43.8% (active) and -31.8% (active); in test [15], -5.15% (active) and 7.49% (active); in test [16], -3.01% (active) and 8.03% (active); in [17], -0.639% (active) and -4.62% (active); in test [18], -22% (active). Further, the growth was -20% (active) and 9.33% (active) in test [19]; -44.2% (active) and -6.34% (active) in test [20].
With `COC(=O)c1nc(N)nc(C(=O)OC)c1C(=O)c1ccc(OC)cc1`, the growth in test [1] is 107% (inactive) and 42% (inactive); in test [2], 113% (inactive) and 68.2% (inactive); in [3], 95.2% (inactive) and 76% (inactive); in test [4], 98.1% (inactive) and 69.9% (inactive); in test [5], 106% (inactive) and 49.6% (inactive); in [6], 99% (inactive) and 46% (inactive). Besides, the growth in test [7] was 104% (inactive) and 57.4% (inactive); in [8], 102% (inactive) and 35% (inactive); in test [9] it was 97.7% (inactive) and 52.8% (inactive); in test [10], 116% (inactive) and 69% (inactive); in [11] it was 108% (inactive) and 77.3% (inactive); in [12], 101% (inactive) and 59.3% (inactive). Besides, the growth in test [13] was 113% (inactive) and 78.5% (inactive); in test [14] it was 89.6% (inactive) and 66.3% (inactive); in test [15] it was 105% (inactive) and 92.8% (inactive); in test [16], 104% (inactive) and 52.9% (inactive); in test [17], 94.8% (inactive) and 73.6% (inactive); in test [18] it was 133% (inactive) and 141% (inactive). In addition, the growth in test [19] is 104% (inactive) and 39.7% (inactive); in test [20], 136% (inactive) and 12.8% (inactive).
As to `O=C(Nc1cccc(Cl)c1)c1cc2ccccc2cc1O`, the growth in [1] is 16.3% (inactive) and 9.55% (active); in [2] it was 104% (inactive) and 60.1% (inactive); in [3] it was 45.7% (inactive) and 33.6% (inactive); in test [4], 13.2% (inactive); in [5], 13% (inactive) and 6.25% (active); in [6], 1.88% (active) and -4.44% (active). Besides, the growth in test [7] was -14.7% (active) and -23.9% (active); in [8], 13.8% (inactive) and 18.4% (inactive); in [9] it was 25.3% (inactive) and 11% (inactive); in test [10], 35.7% (inactive) and 42% (inactive); in [11], 27.3% (inactive) and 7.7% (active); in test [12] it was 10.5% (inactive) and 15.9% (inactive). The growth is 4.02% (active) and 7.65% (active) in test [13]; 5.45% (active) and -9.87% (active) in test [14]; 54.7% (inactive) and 26.8% (inactive) in test [15]; 12.8% (inactive) and 12.2% (inactive) in test [16]; 3.2% (active) and -1.64% (active) in [17]; -33.6% (active) in test [18]. The growth in test [19] was 38.2% (inactive) and 53.2% (inactive); in test [20], 26.3% (inactive) and 11.1% (inactive).
Consider `CCN(CC)CCc1nc(-c2ccccc2)no1`, for which the growth was 78.8% (inactive) and 111% (inactive) in test [1]; 64.3% (inactive) and 93.3% (inactive) in test [2]; 82.1% (inactive) and 72.2% (inactive) in test [3]; 89.7% (inactive) and 94.2% (inactive) in [4]; 52.7% (inactive) and 99.4% (inactive) in test [5]; 81.3% (inactive) and 96.7% (inactive) in test [6]. The growth in [7] was 84.6% (inactive) and 116% (inactive); in test [8] it was 77% (inactive) and 95.9% (inactive); in [9] it was 63.9% (inactive) and 94.6% (inactive); in test [10] it was 89.5% (inactive) and 106% (inactive); in test [11], 98% (inactive) and 104% (inactive); in [12], 90.6% (inactive) and 98.4% (inactive). Besides, the growth is 68% (inactive) and 80.8% (inactive) in test [13]; 65.9% (inactive) and 68.2% (inactive) in test [14]; 85.1% (inactive) and 107% (inactive) in test [15]; 83.2% (inactive) and 110% (inactive) in test [16]; 92.3% (inactive) and 88.2% (inactive) in test [17]; 108% (inactive) and 110% (inactive) in test [18]. Further, the growth was 44.2% (inactive) and 90.8% (inactive) in [19]; 101% (inactive) in test [20].
Take `O=C(O)C1C2C=CC(C2)C1C(=O)O` (stereo not given): the growth in test [1] is 106% (inactive) and 101% (inactive); in test [2], 94.3% (inactive) and 14.4% (inactive) and 104% (inactive); in [3], 102% (inactive) and 61.9% (inactive) and 89% (inactive); in test [4], 99.2% (inactive) and 51.6% (inactive) and 113% (inactive); in test [5], 105% (inactive) and 19.7% (inactive) and 98.8% (inactive); in test [6], 93.6% (inactive) and 17.4% (inactive) and 98.1% (inactive). Moreover, the growth in [7] is 103% (inactive) and 23.6% (inactive) and 98.5% (inactive); in test [8], 89.8% (inactive) and 26.8% (inactive) and 104% (inactive); in test [9] it was 109% (inactive) and 16.9% (inactive) and 104% (inactive); in test [10], 105% (inactive) and 49.8% (inactive) and 109% (inactive); in [11], 150% (inactive) and 57.5% (inactive) and 111% (inactive); in [12] it was 120% (inactive). The growth in [13] was 84.7% (inactive) and 24% (inactive) and 102% (inactive); in test [14], 87.9% (inactive) and 96.5% (inactive) and 94.4% (inactive); in [15], 91.1% (inactive) and 32.5% (inactive) and 106% (inactive); in test [16], 111% (inactive) and 33.6% (inactive) and 97.6% (inactive); in test [17] it was 98.2% (inactive) and 7.77% (active) and 98.7% (inactive); in test [18] it was 96.8% (inactive) and 64.8% (inactive) and 99.2% (inactive). Further, the growth in test [19] is 95.4% (inactive) and 25.3% (inactive) and 99.6% (inactive); in test [20], 106% (inactive) and 27.8% (inactive) and 101% (inactive).
